Source: PubChem BioAssay (EPA / NIEHS)
Active and inactive are the calls of the source. The calls were made as follows: active = hit-call score of the fitted dose curve at least 0.9, where 1 is the maximum; inactive = score below 0.9.

Key:
Conditions in all cases: mRNA level, 48 h; actives raise or lower the signal
[1] = read-out: Interleukin 6 (IL6), IL6 (gene 3569); experiment: LTEA_HepaRG_IL6: Life Technologies and Expression Analysis (LTEA) Assay for Interleukin 6 (IL6) using HepaRG (AID 2283509)
Summary of the method: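 qRT-PCR read-out of IL6 transcript, normalized to three housekeeping genes, after 48 h chemical exposure of HepaRG cells; 8-point half-log series, top 100 uM, 0.5% DMSO vehicle. Bidirectional curve fitting against DMSO baseline.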

[2] = read-out: Potassium channel subfamily K member 1 (KCNK1), KCNK1 (gene 3775); experiment: LTEA_HepaRG_KCNK1: Life Technologies and Expression Analysis (LTEA) Assay for Potassium channel subfamily K member 1 (KCNK1) using HepaRG (AID 2283511)
Summary of the method: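 HepaRG, 48 h exposure, 8-pt half-log series top 100 uM, 0.5% DMSO vehicle, duplicates. Readout: KCNK1 transcript by qRT-PCR (Fluidigm array), housekeeping-normalized; bidirectional curve fit relative to DMSO baseline.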

[3] = read-out: Keratin 19 (KRT19), KRT19 (gene 3880); experiment: LTEA_HepaRG_KRT19: Life Technologies and Expression Analysis (LTEA) Assay for Keratin 19 (KRT19) using HepaRG (AID 2283512)
Summary of the method: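 Gene-expression endpoint in the human liver line HepaRG after 48 h exposure to up to 100 uM test chemical with 0.5% DMSO vehicle; KRT19 mRNA by qRT-PCR, analyzed bidirectionally versus DMSO.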

[4] = read-out: JUN Transcription Factor, JUN (gene 3725); experiment: LTEA_HepaRG_JUN: Life Technologies and Expression Analysis (LTEA) Assay for JUN Transcription Factor using HepaRG (AID 2283513)
Summary of the method: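 Read-out is JUN transcript level by TaqMan qRT-PCR, normalized to ACTB, GAPDH and POLR2A, after 48 h chemical treatment of HepaRG cells. Concentration-response spanned eight half-log points up to 100 uM in 0.5% DMSO.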

[5] = read-out: Lipase C (LIPC), LIPC (gene 3990); experiment: LTEA_HepaRG_LIPC: Life Technologies and Expression Analysis (LTEA) Assay for Lipase C (LIPC) using HepaRG (AID 2283514)
Summary of the method: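 HepaRG, 48 h exposure, 8-pt half-log series from 100 uM in 0.5% DMSO, duplicates. Readout: LIPC mRNA by Fluidigm qRT-PCR, housekeeping-normalized (ACTB/GAPDH/POLR2A). Gain or loss fitted bidirectionally against DMSO baseline.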

[6] = read-out: Lipoprotein lipase (LPL), LPL (gene 4023); experiment: LTEA_HepaRG_LPL: Life Technologies and Expression Analysis (LTEA) Assay for Lipoprotein lipase (LPL) using HepaRG (AID 2283515)
Summary of the method: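 HepaRG, 48 h exposure, 8-pt half-log dilutions from 100 uM, 0.5% DMSO vehicle, duplicates; qRT-PCR (Fluidigm array) of LPL mRNA vs housekeeping genes; bidirectional curve fit relative to DMSO baseline.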

[7] = read-out: MicroRNA 122 (MIR122), gene 406906; experiment: LTEA_HepaRG_MIR122: Life Technologies and Expression Analysis (LTEA) Assay for MicroRNA 122 (MIR122) using HepaRG (AID 2283516); also: the transcript read is the microRNA miR-122
Summary of the method: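 Human liver HepaRG cultures receive test chemicals for 48 h at eight half-log concentrations from 100 uM. Expression is quantified by qRT-PCR with ACTB/GAPDH/POLR2A normalization and fitted bidirectionally against 0.5% DMSO.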

[8] = read-out: matrix metalloproteinase-10 (MMP10), MMP10 (gene 4319); experiment: LTEA_HepaRG_MMP10: Life Technologies and Expression Analysis (LTEA) Assay for matrix metalloproteinase-10 (MMP10) using HepaRG (AID 2283517)
Summary of the method: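 Transcript levels come from Fluidigm qRT-PCR normalized to three housekeeping genes, with curves fitted bidirectionally against 0.5% DMSO. Human HepaRG cells were dosed for 48 hours at concentrations up to 100 uM.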

[9] = read-out: MYC, MYC (gene 4609); experiment: LTEA_HepaRG_MYC: Life Technologies and Expression Analysis (LTEA) Assay for MYC using HepaRG (AID 2283518)
Summary of the method: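 Cells are thawed, plated and cultured 48 h, then treated for 48 h with test chemicals (eight half-log concentrations from 100 uM, 0.5% DMSO vehicle). RNA is isolated and MYC expression quantified by qRT-PCR against three housekeeping genes.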

[10] = read-out: matrix metalloproteinase-3 (MMP3), MMP3 (gene 4314); experiment: LTEA_HepaRG_MMP3: Life Technologies and Expression Analysis (LTEA) Assay for matrix metalloproteinase-3 (MMP3) using HepaRG (AID 2283519)
Summary of the method: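 qRT-PCR read-out of MMP3 mRNA (normalised to three housekeeping genes) in HepaRG liver cells after 48 h chemical exposure; 8-point half-log series, top 100 uM, 0.5% DMSO vehicle. Bidirectional curve fitting against DMSO baseline.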

[11] = read-out: Paternally Expressed 10 (PEG10), PEG10 (gene 23089); experiment: LTEA_HepaRG_PEG10: Life Technologies and Expression Analysis (LTEA) Assay for Paternally Expressed 10 (PEG10) using HepaRG (AID 2283520);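 as to AC50: PEG10 transcript by qRT-PCR normalised to ACTB GAPDH and POLR2A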
Summary of the method: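 Human HepaRG cultures are dosed for 48 h across an eight-point half-log series starting at 100 uM, with 0.5% DMSO as vehicle and baseline. Gain or loss of PEG10 transcript is measured by qRT-PCR and fitted in both directions.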

[12] = read-out: Protein phosphatase 2A (PPP2R4), PTPA (gene 5524); experiment: LTEA_HepaRG_PPP2R4: Life Technologies and Expression Analysis (LTEA) Assay for Protein phosphatase 2A (PPP2R4) using HepaRG (AID 2283522)
Summary of the method: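 Cells were plated, cultured 48 h, switched to serum-free induction medium, then dosed for 48 h (8 points, max 100 uM, 0.5% DMSO). RNA was isolated and PPP2R4 expression measured by TaqMan qRT-PCR.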

[13] = read-out: Phosphatase and tensin (PTEN), PTEN (gene 5728); experiment: LTEA_HepaRG_PTEN: Life Technologies and Expression Analysis (LTEA) Assay for Phosphatase and tensin (PTEN) using HepaRG (AID 2283523)
Summary of the method: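 HepaRG, 48 h exposure, 8-pt half-log series from 100 uM top, 0.5% DMSO vehicle, duplicates. Readout: Fluidigm qRT-PCR of PTEN transcript; housekeeping normalization (ACTB, GAPDH, POLR2A). Gain or loss fitted relative to DMSO baseline.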

[14] = read-out: solute carrier (SLC22A1), SLC22A1 (gene 6580); experiment: LTEA_HepaRG_SLC22A1: Life Technologies and Expression Analysis (LTEA) Assay for solute carrier (SLC22A1) using HepaRG (AID 2283524)
Summary of the method: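 qRT-PCR readout (TaqMan, Fluidigm arrays) of SLC22A1 transcript, normalized to three housekeeping genes; bidirectional curve fit relative to 0.5% DMSO vehicle. Differentiated human HepaRG cells, 48 h chemical exposure, top concentration 100 uM, half-log steps, eight points.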

[15] = read-out: Pyruvate Dehydrogenase Kinase 4 (PDK4), PDK4 (gene 5166); experiment: LTEA_HepaRG_PDK4: Life Technologies and Expression Analysis (LTEA) Assay for Pyruvate Dehydrogenase Kinase 4 (PDK4) using HepaRG (AID 2283525)
Summary of the method: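 HepaRG (human liver line), 48 h chemical exposure, 8-pt half-log CRC top 100 uM, 0.5% DMSO vehicle, duplicates. Readout: TaqMan qRT-PCR of PDK4 mRNA, housekeeping-normalized; gain/loss fit relative to DMSO baseline.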

[16] = read-out: NAD(P)H dehydrogenase [quinone] 1 (NQO1), NQO1 (gene 1728); experiment: LTEA_HepaRG_NQO1: Life Technologies and Expression Analysis (LTEA) Assay for NAD(P)H dehydrogenase [quinone] 1 (NQO1) using HepaRG (AID 2283526)
Summary of the method: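 Transcript induction or suppression is quantified by qRT-PCR in human HepaRG liver cells dosed for 48 hours. Eight half-log concentrations topping at 100 uM are used, with 0.5% DMSO as vehicle and baseline.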

[17] = read-out: Nuclear factor erythroid 2-related factor 2 (Homo sapiens) (UniProt Q16236); experiment: LTEA_HepaRG_NFE2L2: Life Technologies and Expression Analysis (LTEA) Assay for Nuclear factor erythroid 2-related factor 2 (NFE2L2) Transcription Factor using HepaRG (AID 2283527)
Summary of the method: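 HepaRG, 48 h dosing, 8-pt half-log series from 100 uM in 0.5% DMSO, duplicates. Read-out: NFE2L2 mRNA by qRT-PCR (ACTB/GAPDH/POLR2A normalization). Bidirectional curve fit vs DMSO baseline.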

[18] = read-out: succinate dehydrogenase complex iron sulfur subunit B (SDHB), SDHB (gene 6390); experiment: LTEA_HepaRG_SDHB: Life Technologies and Expression Analysis (LTEA) Assay for succinate dehydrogenase complex iron sulfur subunit B (SDHB) using HepaRG (AID 2283528)
Summary of the method: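 HepaRG cells (~100,000/well, plated 48 h) exposed in duplicate for 48 h in serum-free induction medium to 8-point half-log series from 100 uM in 0.5% DMSO; mRNA by qRT-PCR normalised to ACTB, GAPDH, POLR2A; bidirectional fit versus DMSO.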

[19] = read-out: Nuclear factor NF-kappa-B p105 subunit (Homo sapiens) (UniProt P19838); experiment: LTEA_HepaRG_NFKB1: Life Technologies and Expression Analysis (LTEA) Assay for Nuclear Factor Kappa B Subunit 1 (NFKB1) using HepaRG (AID 2283521);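 also: TaqMan qRT-PCR transcript normalised to ACTB GAPDH and POLR2A housekeeping genes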
Summary of the method: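 Differentiated human HepaRG cells in serum-free induction medium with 0.5% DMSO were exposed for 48 h to eight half-log concentrations, top 100 uM, in duplicate. NFKB1 mRNA measured by Fluidigm TaqMan qRT-PCR, normalised to ACTB, GAPDH and POLR2A; bidirectional fit versus DMSO.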

Measured: AC50

Sequence of Nuclear factor erythroid 2-related factor 2 (Homo sapiens) (Q16236 whole entry, looked up): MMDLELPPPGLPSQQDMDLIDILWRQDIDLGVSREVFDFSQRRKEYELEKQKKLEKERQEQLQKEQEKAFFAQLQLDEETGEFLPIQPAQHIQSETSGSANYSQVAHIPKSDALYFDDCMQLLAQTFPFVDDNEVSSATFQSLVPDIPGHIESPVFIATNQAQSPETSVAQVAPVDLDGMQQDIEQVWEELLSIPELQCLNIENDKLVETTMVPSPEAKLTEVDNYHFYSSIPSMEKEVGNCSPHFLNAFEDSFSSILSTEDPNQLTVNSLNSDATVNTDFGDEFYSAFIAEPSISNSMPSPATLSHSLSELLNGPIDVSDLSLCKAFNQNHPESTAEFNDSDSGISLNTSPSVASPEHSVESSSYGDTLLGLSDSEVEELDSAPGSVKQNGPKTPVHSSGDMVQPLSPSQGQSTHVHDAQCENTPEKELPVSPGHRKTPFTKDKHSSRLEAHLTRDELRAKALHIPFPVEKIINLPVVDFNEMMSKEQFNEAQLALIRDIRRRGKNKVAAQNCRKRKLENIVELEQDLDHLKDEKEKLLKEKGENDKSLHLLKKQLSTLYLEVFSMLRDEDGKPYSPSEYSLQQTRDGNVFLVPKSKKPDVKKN
Sequence of Nuclear factor NF-kappa-B p105 subunit (Homo sapiens) (P19838 whole entry, looked up): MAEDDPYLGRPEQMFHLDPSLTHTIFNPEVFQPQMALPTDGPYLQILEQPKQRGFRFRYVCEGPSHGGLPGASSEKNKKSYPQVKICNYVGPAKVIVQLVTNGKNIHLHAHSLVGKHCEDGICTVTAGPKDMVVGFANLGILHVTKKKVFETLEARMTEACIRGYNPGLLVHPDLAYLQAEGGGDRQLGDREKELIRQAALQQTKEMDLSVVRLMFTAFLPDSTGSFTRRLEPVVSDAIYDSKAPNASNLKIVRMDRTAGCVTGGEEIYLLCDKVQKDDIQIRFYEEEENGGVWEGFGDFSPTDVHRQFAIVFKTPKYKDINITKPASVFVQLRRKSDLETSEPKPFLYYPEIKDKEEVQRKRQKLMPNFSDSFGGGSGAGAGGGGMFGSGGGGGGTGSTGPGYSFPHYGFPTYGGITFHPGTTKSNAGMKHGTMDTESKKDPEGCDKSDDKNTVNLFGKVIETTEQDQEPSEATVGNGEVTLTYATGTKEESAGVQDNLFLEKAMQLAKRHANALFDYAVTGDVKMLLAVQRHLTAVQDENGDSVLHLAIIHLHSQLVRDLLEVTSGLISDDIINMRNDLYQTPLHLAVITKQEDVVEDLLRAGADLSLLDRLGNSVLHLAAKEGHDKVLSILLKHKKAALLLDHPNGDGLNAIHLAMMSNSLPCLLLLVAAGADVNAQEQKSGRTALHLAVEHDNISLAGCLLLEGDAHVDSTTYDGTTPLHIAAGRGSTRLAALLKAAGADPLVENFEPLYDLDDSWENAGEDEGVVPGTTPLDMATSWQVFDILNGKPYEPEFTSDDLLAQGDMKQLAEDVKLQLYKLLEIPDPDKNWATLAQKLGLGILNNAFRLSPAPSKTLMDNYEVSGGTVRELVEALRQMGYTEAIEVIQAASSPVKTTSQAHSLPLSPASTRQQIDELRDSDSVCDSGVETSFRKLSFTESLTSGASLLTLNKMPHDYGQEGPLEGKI

CCCCC(CC)COC(=O)CCCCCCCCC(=O)OCC(CC)CCCC (stereo not drawn)
not listed: [19]
inactive: all other assays above

CCCCCCCCCCCCc1ccccc1
not listed: [19]
inactive: all other assays above

CCCCCCCCO
active: [2] 83.9 µM
not listed: [19]
inactive: all other assays above

CC1=CC(=O)CC(C)(C)C1
not listed: [19]
inactive: all other assays above

Fc1ccccc1[C@@H](F)COC1CCC(Nc2ncnc3[nH]ncc23)CC1 (stereo partly drawn)
active: [1] 73.7 µM | [3] 12.6 µM | [5] 50 µM | [6] 28 µM | [7] 56.5 µM | [8] 64.7 µM | [9] 34 µM | [10] 50 µM | [11] 35.8 µM | [14] 55.8 µM | [15] 11.7 µM | [16] 26.5 µM | [17] 88.8 µM
inactive: [2] | [4] | [12] | [13] | [18]

CC[C@H]1OC(=O)[C@H](C)[C@@H](O[C@H]2C[C@@](C)(OC)[C@@H](O)[C@H](C)O2)[C@H](C)[C@@H](O[C@@H]2O[C@H](C)C[C@H](N(C)C)[C@H]2O)[C@](C)(O)C[C@@H](C)C(=O)[C@H](C)[C@@H](O)[C@]1(C)O
not listed: [4]
inactive: all other assays above
